High-throughput results deposited in PubChem by National Center for Advancing Translational Sciences (NCATS).
A selection: hits, their analogues and other compounds. The true share with any hit is near 3.2%.
ERK AVP inh: qHTS Assay for Inhibitors of the ERK Signaling Pathway using a Homogeneous Screening Assay | AID 995, 2007 | Potency, µM (doses to about 57.5 µM), inactives show at the highest dose activity, negative = inhibition, hits mostly inhibitors | HEK293-V1b, vasopressin-stimulated pERK AlphaScreen | 72,000 compounds, 0.99% hits; also: % is scaled to controls: 0 for no effect and ±100 for the full control effect; nearly all actives have a fitted effect of over 55% in size
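HEK293 cells stably expressing V1b receptor, seeded overnight in 1% FBS, were treated with compounds for 30 min at 37C, then stimulated 5 min with 25 nM vasopressin; phospho-ERK read by AlphaScreen SureFire after lysis.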
15-hLO inh: qHTS Assay for Inhibitors of 15-hLO (15-human lipoxygenase) | purified 15hLO-1, xylenol orange hydroperoxide absorbance | Potency, µM (highest dose often 57.1 µM), without a hit: at the highest dose activity change, negative = inhibition, most hits filed as inhibitors | 74,000 compounds, 1.4% hits | AID 887, 2007; also: % is scaled to controls: 0 for no effect and ±100 for the full control effect; nearly all actives have a fitted effect of over 55% in size
Target sequence (P16050 whole entry, looked up): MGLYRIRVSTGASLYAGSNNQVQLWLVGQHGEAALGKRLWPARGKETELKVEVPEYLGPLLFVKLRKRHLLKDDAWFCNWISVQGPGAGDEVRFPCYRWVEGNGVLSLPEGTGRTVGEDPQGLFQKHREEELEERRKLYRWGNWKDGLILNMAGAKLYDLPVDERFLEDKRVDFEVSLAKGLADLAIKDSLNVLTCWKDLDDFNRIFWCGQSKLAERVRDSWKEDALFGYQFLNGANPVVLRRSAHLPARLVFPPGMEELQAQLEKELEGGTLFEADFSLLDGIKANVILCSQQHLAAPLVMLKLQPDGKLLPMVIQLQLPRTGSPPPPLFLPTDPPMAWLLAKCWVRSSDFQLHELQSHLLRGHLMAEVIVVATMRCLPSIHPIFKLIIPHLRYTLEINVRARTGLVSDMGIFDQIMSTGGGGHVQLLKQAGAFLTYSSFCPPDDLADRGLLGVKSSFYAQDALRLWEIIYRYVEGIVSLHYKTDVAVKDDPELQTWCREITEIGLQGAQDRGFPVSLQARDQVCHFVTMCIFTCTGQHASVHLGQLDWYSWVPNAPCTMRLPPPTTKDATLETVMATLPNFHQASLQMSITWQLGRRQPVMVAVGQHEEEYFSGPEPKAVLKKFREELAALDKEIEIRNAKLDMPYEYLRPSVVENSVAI
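Readout: Fe(III)-xylenol orange absorbance, 573-to-405 nm ratio as reaction progress. Enzyme 40 nM purified human 15hLO-1, substrate 50 uM arachidonic acid, 6 min RT after 15 min compound preincubation; Hepes pH 7.5 buffer with Triton X-100.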
CRE Fsk mod: Cell signaling CRE-BLA (Fsk stim). 71,000 compounds, 2.5% hits. Potency, µM (highest dose often 38.2 µM), without a hit: top-dose activity change, negative = inhibition, actives largely listed as activators. CHO CRE-bla reporter (cAMP response element driving beta-lactamase), forskolin EC10, beta-lactamase ratio; active = well fitted activation curve with a large enough effect in the signal ratio, with a control signal flat, not every such curve was filed as active; inconclusive = small, poorly fitted or top-dose-only effect, or effect the other way, or a change in a side signal; the % refers to the signal ratio; also: % of control where 0% means no effect
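Modulation of forskolin-driven signalling is measured in CHO cells carrying a CRE-controlled beta-lactamase reporter. Cells are stimulated with EC10 NKH 477 in the presence of titrated compound for 3 h at 37 °C, then loaded with CCF4 for 2 h at room temperature.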
15-hLO-2 inh: qHTS Assay for Inhibitors of 15-hLO-2 (15-human lipoxygenase 2); Polyunsaturated fatty acid lipoxygenase ALOX15B (Homo sapiens), O15296; purified 15hLO-2, xylenol orange hydroperoxide absorbance; Potency, µM (doses to about 57.1 µM), for the others: at the top dose activity change, negative = inhibition, actives largely listed as inhibitors; 110,000 compounds, 0.56% hits; AID 881, 2007; also: % is scaled to controls: 0 for no effect and ±100 for the full control effect; nearly all actives have a fitted effect of over 60% in size
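Purified human 15hLO-2 (50 nM) preincubated 15 min with compound, then 45 uM arachidonic acid for 90 min at RT in 25 mM Hepes pH 7.5, 0.01% Triton X-100. Hydroperoxide detected by Fe-xylenol orange; 573/405 nm absorbance ratio.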
Numbers without * were called inactive; [ ] = dose if it differs, or a comment. Unless noted, calls follow the shape of the dose curve; as a rule, active = well fitted inhibition curve with a large enough effect; inconclusive = small, poorly fitted or top-dose-only effect; inactive = no such curve, though single readings can be large or run the other way. Potency is read from the fitted curve at half-maximal effect.

How did CC(C)c1nc2oc3c(NCC4CCCO4)ncnc3c2c2c1COC(C)(C)C2 (configuration not stated) do in these assays?
ERK AVP inh: inconclusive; 15-hLO inh: 4%; CRE Fsk mod: 1µM*; 15-hLO-2 inh: 0%

How did CCOC(=O)c1cc2c(=O)n3ccccc3nc2n(CCOC)c1=NC(=O)C(C)(C)C do in these assays?
ERK AVP inh: 3%; 15-hLO inh: -11%; CRE Fsk mod: 10µM*; 15-hLO-2 inh: -26%

Results for COc1ccccc1-c1cc(NCc2cccc(C)c2)ncn1 ?
ERK AVP inh: inconclusive; 15-hLO inh: 9%; CRE Fsk mod: inconclusive; 15-hLO-2 inh: 11%

How did CCOc1ccccc1NC(=O)CSc1ncnc2c1oc1ccccc12 do in these assays?
ERK AVP inh: 14%; 15-hLO inh: 8%; CRE Fsk mod: 0.63µM*; 15-hLO-2 inh: -17%

Results for OC1C2COC(O2)[C@H](O)C1O (some centres not stated) ?
ERK AVP inh: 25%; 15-hLO inh: 2%; 15-hLO-2 inh: 8%

What do the screens show for `CCCCn1c(NC(C)CC)nc2c1c(=O)[nH]c(=O)n2C` (configuration not stated)?
ERK AVP inh: -24%; 15-hLO inh: -11%; CRE Fsk mod: 10µM*; 15-hLO-2 inh: -3%

How did Oc1cc(CN2COc3ccccc32)c(O)cc1CNC1CCCCC1 do in these assays?
ERK AVP inh: 5%[11.5 µM]; 15-hLO inh: inconclusive; CRE Fsk mod: inconclusive; 15-hLO-2 inh: 3.2µM*

Results for O=C(Nc1ccc(F)cc1)N1CCN(c2ccc3nnc(-c4ccc(F)cc4)n3n2)CC1 ?
15-hLO-2 inh: 30%

What do the screens show for `Cc1nc(NC2CCCCC2)c2nc(-c3ccccc3)n(CCCN3CCOCC3)c2n1`?
ERK AVP inh: -25%; 15-hLO inh: 32µM*; CRE Fsk mod: 10µM*; 15-hLO-2 inh: 13%

What do the screens show for `C=CCn1c(SCC(=O)c2ccc(CNC(C)=O)o2)nc2scc(C3CC3)c2c1=O`?
ERK AVP inh: 5%; 15-hLO inh: inconclusive; CRE Fsk mod: 7.9µM*; 15-hLO-2 inh: inconclusive

What do the screens show for `CC1Cc2ccccc2N1S(=O)(=O)c1cccc2nsnc12` (configuration not stated)?
ERK AVP inh: 16µM*; 15-hLO inh: -11%; CRE Fsk mod: inconclusive; 15-hLO-2 inh: -7%

Results for Cc1noc(C)c1CSc1nc2ccccc2c(=O)n1-c1ccc(F)cc1F ?
ERK AVP inh: inconclusive; 15-hLO inh: inconclusive; CRE Fsk mod: inconclusive; 15-hLO-2 inh: -7%

How did O=C(Nc1cccc(F)c1)N1CC[C@@]2(CCCN(C(=O)c3ccco3)C2)C1 do in these assays?
ERK AVP inh: -14%; 15-hLO inh: 5%; CRE Fsk mod: -5%; 15-hLO-2 inh: -1%

How did c1ccc2c(c1)CCN(c1nc3cc4c(cc3s1)OCO4)C2 do in these assays?
ERK AVP inh: -8%; 15-hLO inh: 10µM*; CRE Fsk mod: 10%; 15-hLO-2 inh: -13%

What do the screens show for `COC(=O)c1ccc(CSc2nc3ccccc3c(=O)n2-c2ccccc2)o1`?
15-hLO-2 inh: -17%

What do the screens show for `O=C(CSc1nc2ccccc2[nH]1)N1CCN(c2ccc(F)cc2)CC1`?
ERK AVP inh: 25µM*; 15-hLO inh: -2%; CRE Fsk mod: inconclusive; 15-hLO-2 inh: 3%

What do the screens show for `Cc1cccc(N2CCN(C(=O)CSCc3c(C)noc3C)CC2)c1C`?
ERK AVP inh: 25µM*; 15-hLO inh: -29%; CRE Fsk mod: inconclusive; 15-hLO-2 inh: -1%

How did N#Cc1cccc(-c2nc(N3CCNCC3)c3ccccc3n2)c1 do in these assays?
ERK AVP inh: -10%; 15-hLO inh: -1%; CRE Fsk mod: inconclusive; 15-hLO-2 inh: 41%

How did CCn1ncc(Br)c1C(=O)Nc1sc2c(c1C(N)=O)CCC2 do in these assays?
ERK AVP inh: -12%; 15-hLO inh: -14%; CRE Fsk mod: 2.5µM*; 15-hLO-2 inh: -5%

How did CCOC(=O)c1c(C)n(C)c2ccc(OCC(O)Cn3nc(C)cc3C)cc12 (configuration not stated) do in these assays?
ERK AVP inh: -21%; 15-hLO inh: -5%; CRE Fsk mod: 13µM*; 15-hLO-2 inh: -4%

How did N#CCCn1c(=O)c(CCc2ccccc2)nc2cnc(N3CCOCC3)nc21 do in these assays?
ERK AVP inh: inconclusive; 15-hLO inh: -27%; CRE Fsk mod: 3.2µM*; 15-hLO-2 inh: 0%

Results for O=C1c2ccccc2C(=O)c2c(NC3CCCCC3)ccc(Nc3ccc(S(=O)(=O)O)cc3)c21 ?
ERK AVP inh: inconclusive; 15-hLO inh: -27%[11.4 µM]; CRE Fsk mod: -2%[7.6 µM]; 15-hLO-2 inh: -24%[11.4 µM]

How did C#CCCCO/N=C1/C[C@@H](O)[C@@H](O)[C@@H]2[C@@H]3C(=O)N(CCC(=O)OCC)C(=O)[C@H]3CC[C@H]12 do in these assays?
ERK AVP inh: 16%[11.5 µM]; 15-hLO inh: -5%[11.4 µM]

What do the screens show for `CCCC1(c2ccccc2)NC(=O)N(CC(=O)c2[nH]c(C)c(C(=O)OCC)c2C)C1=O` (configuration not stated)?
ERK AVP inh: 5%; 15-hLO inh: -11%; CRE Fsk mod: 10µM*; 15-hLO-2 inh: -2%

Results for CC(=O)C(Sc1nn(C)c(=S)s1)C(=O)Nc1ccccc1 (configuration not stated) ?
ERK AVP inh: 6%; 15-hLO inh: 7.9µM*; CRE Fsk mod: 27%; 15-hLO-2 inh: inconclusive

How did C1CCC(c2nn3c(-c4n[nH]c5c4CCC5)nnc3s2)CC1 do in these assays?
ERK AVP inh: inconclusive; 15-hLO inh: 6%; CRE Fsk mod: 13µM*; 15-hLO-2 inh: -5%

Results for N#CCCn1c(=O)cnc2cnc(Nc3ccccc3)nc21 ?
ERK AVP inh: -17%; 15-hLO inh: 6%; CRE Fsk mod: inconclusive; 15-hLO-2 inh: -5%

Results for Nc1ncnc2nc(-c3ccc(N4CCOCC4)nc3)cc(-c3cccc(Br)c3)c12 ?
ERK AVP inh: -26%; 15-hLO inh: 10µM*; 15-hLO-2 inh: 46%

Results for Cc1c(C(=O)NC(=S)Nc2ccc(NC(=O)c3cccs3)cc2)oc2ccccc12 ?
15-hLO-2 inh: 7.9µM*

How did c1ccc(C[n+]2cccc(-c3cc4ccccc4[nH]3)c2)cc1 do in these assays?
ERK AVP inh: -17%[11.5 µM]; 15-hLO inh: 3%[11.4 µM]; CRE Fsk mod: -6%[7.6 µM]; 15-hLO-2 inh: 7%[11.4 µM]

How did COc1ccccc1N1CCN(C(=O)c2cc3n(n2)C(C(F)(F)F)CC(c2ccco2)N3)CC1 (configuration not stated) do in these assays?
ERK AVP inh: -15%; 15-hLO inh: 13%; CRE Fsk mod: -4%; 15-hLO-2 inh: 6%

How did CC(=O)N1CC2(CC2)CC1c1ccccc1 (configuration not stated) do in these assays?
ERK AVP inh: 5%; CRE Fsk mod: 3.2µM*; 15-hLO-2 inh: 13%

How did Cc1ccc(C(=O)Nc2ccccc2N2CCOCC2)c(C)c1 do in these assays?
15-hLO inh: -8%

Results for CCCCCCN(CCCCCC)C(=O)Cc1c(-c2ccc(Cl)cc2)[nH]c2ccc(Cl)cc12 ?
ERK AVP inh: -3%; 15-hLO inh: 3%[25.6 µM]; CRE Fsk mod: 13%; 15-hLO-2 inh: 14%
